Our source for the growth values is PubChem BioAssay (NCI).

SMILES strings stand for the structures. About 83,000 compounds went through this panel and 20% of them were active in at least one assay; those are over-represented in the sample as a whole.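 Percent growth is the endpoint: 0 to 100 indicates growth inhibition (40 means 60% inhibition), 0 means no net growth, and negative values indicate cell death.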 A number with no mark means an inactive call. The source made the active and inactive calls. How the source made its calls: active means growth percent below 10; inactive means the rest.

Among the test systems are DU-145 prostate; K-562 leukemia; MALME-3M melanoma; MDA-MB-231 breast; RXF 393 renal; SF-268 CNS; SF-295 CNS; SF-539 CNS; UACC-257 melanoma; M14 melanoma.
What all share (assay): NCI-60 one-dose screen, 48 h (100 = growth as untreated, 0 = no growth, -100 = all killed)
Common to all, as to conditions: 10 µM unless noted

Turning to `CC1[C@H](C)OC(=O)CC(O)CC(O)CC(O)CCC(O)C(O)C[C@]2(O)CC(O)C(C(=O)O)C(CC(OC3O[C@H](C)[C@@H](O)[C@H](N)[C@@H]3O)/C=C/C=C/C=C/C=C/CC/C=C/C=C/[C@H](C)[C@H]1O)O2` (stereo not given in full), the growth in the experiment with DU-145 prostate is 96.7%; in the experiment with K-562 leukemia, 111%; with MALME-3M melanoma, 99.3%; in the experiment with MDA-MB-231 breast, 92.9%; with RXF 393 renal, 107%; with SF-268 CNS, 109%. Further, the growth in the experiment on SF-295 CNS is 102%; with SF-539 CNS, 96.1%; with UACC-257 melanoma it was 101%; in the experiment on M14 melanoma, 98.6%.

In the case of `CCCCCCCC[N+](C)(CCCCCCCC)CCCCCCCC`, the growth is -100% (active) with DU-145 prostate; 86.9% in the experiment on K-562 leukemia; -91.7% (active) in the experiment with MALME-3M melanoma; -87% (active) with MDA-MB-231 breast; -100% (active) with RXF 393 renal; -100% (active) in the experiment on SF-268 CNS. The growth was -94.8% (active) in the experiment on SF-295 CNS, -100% (active) in the experiment with SF-539 CNS, -95.2% (active) in the experiment with UACC-257 melanoma and -94.1% (active) with M14 melanoma.

With `O=C(O)C1C(C(=O)O)C2(Cl)C(Cl)=C(Cl)C1(Cl)C2(Cl)Cl.[Hg]` (stereo not given), the growth with DU-145 prostate was 96.7%; in the experiment with K-562 leukemia it was 15.1%; in the experiment on MALME-3M melanoma it was 69.5%; with MDA-MB-231 breast it was 86.4%; in the experiment with RXF 393 renal it was 123%; in the experiment on SF-268 CNS it was 97.5%. The growth in the experiment with SF-295 CNS is 95.2%; in the experiment on SF-539 CNS it was 102%; with UACC-257 melanoma it was 74.7%; in the experiment on M14 melanoma, 80.2%.

As to `Cn1cc(-c2csc(-c3cn(CCN4CCOCC4)c4ccccc34)n2)c2cccnc21`, the growth is 89.1% in the experiment with DU-145 prostate; 44.8% with K-562 leukemia; 81.4% in the experiment with MALME-3M melanoma; 69.8% with MDA-MB-231 breast; 93.7% in the experiment on RXF 393 renal; 79.8% in the experiment with SF-268 CNS. Moreover, the growth in the experiment with SF-295 CNS was 72.2%; in the experiment with SF-539 CNS, 73.2%; in the experiment with UACC-257 melanoma it was 90.7%; in the experiment on M14 melanoma, 39%.

Turning to `C=COC(=O)CCN1CC1`, the growth in the experiment on DU-145 prostate is 113%; in the experiment on K-562 leukemia it was 111%; with MALME-3M melanoma, 112%; in the experiment with MDA-MB-231 breast, 103%; in the experiment on RXF 393 renal, 111%; in the experiment on SF-268 CNS, 106%. Also, the growth is 101% in the experiment with SF-295 CNS, 103% in the experiment with SF-539 CNS, 105% in the experiment with UACC-257 melanoma and 102% with M14 melanoma.

For `CC(=O)[C@H]1CC[C@H]2[C@@H]3CC[C@H]4C[C@H](N)CC[C@]4(C)[C@H]3CC[C@]12C`, the growth in the experiment on DU-145 prostate is 92.2%; in the experiment on K-562 leukemia, 56%; with MALME-3M melanoma, 82.9%; in the experiment on MDA-MB-231 breast, 72.7%; in the experiment on RXF 393 renal, 66.8%; in the experiment with SF-268 CNS, 92%. Also, the growth in the experiment on SF-295 CNS is 99.6%; in the experiment with SF-539 CNS it was 84.6%; with UACC-257 melanoma, 55.2%; in the experiment with M14 melanoma it was 68.3%.

Regarding `COC(=O)[C@@H](C)C[C@H](Cc1ccccc1)NC(=O)c1csc([C@@H](C[C@H](C(C)C)N(C)C(=O)[C@@H](NC(=O)C23CC(NC(C)=O)(C2)C3)C2CC2)OC(C)=O)n1`, the growth with DU-145 prostate is 61.6%; with K-562 leukemia, 14.2%; in the experiment on MALME-3M melanoma it was 56.4%; in the experiment on MDA-MB-231 breast it was 57.9%; in the experiment on RXF 393 renal it was 36.9%; in the experiment with SF-268 CNS, 55.6%. Moreover, the growth in the experiment on SF-295 CNS was 82%; in the experiment on SF-539 CNS it was 42.4%; in the experiment on UACC-257 melanoma, 46.2%; in the experiment on M14 melanoma, 41%.

Take `CC(C)[C@@H]1NC(=O)[C@]2(C)CSC(=N2)c2csc(n2)CNC(=O)C[C@@H](/C=C/CCS)OC1=O`: the growth in the experiment with DU-145 prostate was 8.24% (active); with K-562 leukemia, 8.34% (active); in the experiment with MALME-3M melanoma, 21.4%; in the experiment on MDA-MB-231 breast it was 12%; with RXF 393 renal, -57.7% (active); with SF-268 CNS, 11.3%. Further, the growth is 6.21% (active) with SF-295 CNS, 21% with SF-539 CNS, -42.5% (active) in the experiment with UACC-257 melanoma and 10.1% with M14 melanoma.

On to `COc1ccc2c(c1)c(-c1nc(-c3cn(C)c4ncccc34)cs1)cn2CCN1CCOCC1`, for which the growth in the experiment on DU-145 prostate is 36.3%; in the experiment with K-562 leukemia, 9.83% (active); in the experiment with MALME-3M melanoma, 71.5%; in the experiment with MDA-MB-231 breast it was 56.8%; in the experiment on RXF 393 renal, 56.7%; in the experiment on SF-268 CNS, 48.4%. For the same compound, the growth was 49.3% in the experiment on SF-295 CNS, 48% with SF-539 CNS, 93.2% with UACC-257 melanoma and 31.9% in the experiment on M14 melanoma.

With `O=C(CC1(O)C(=O)Nc2ccc(Cl)cc21)c1ccc(C(=O)NCC2CCC3(CC2)OOC2(CCCCC2)OO3)cc1` (stereo not given), the growth in the experiment with DU-145 prostate is -60.1% (active); in the experiment on K-562 leukemia, -56.9% (active); in the experiment on MALME-3M melanoma, -51.5% (active); in the experiment on MDA-MB-231 breast, 16.8%; in the experiment on RXF 393 renal it was 18.5%; with SF-268 CNS, 32.9%. Further, the growth was 37.6% in the experiment with SF-295 CNS, -52.5% (active) in the experiment with SF-539 CNS, 37.8% in the experiment with UACC-257 melanoma and 52% in the experiment with M14 melanoma.

Take `CCCC(C)C1(CC)C(=O)NC(=O)N(C)C1=O` (stereo not given): the growth with DU-145 prostate is 107%; in the experiment on K-562 leukemia, 102%; in the experiment with MALME-3M melanoma, 90.1%; in the experiment on MDA-MB-231 breast, 107%; with RXF 393 renal it was 119%; in the experiment with SF-268 CNS, 100%. Moreover, the growth was 102% with SF-295 CNS, 96.4% in the experiment on SF-539 CNS, 83.6% in the experiment with UACC-257 melanoma and 101% with M14 melanoma.

In the case of `CCCC[C@H](NC(=O)[C@H]1CCCCN1C)C(=O)N(C)[C@H](C[C@@H](OC(C)=O)c1nc(C(=O)N[C@@H](Cc2ccccc2)C[C@H](C)C(=O)OCC)cs1)C(C)C`, the growth is 16.2% in the experiment on DU-145 prostate; 7.31% (active) in the experiment on K-562 leukemia; 37.4% with MALME-3M melanoma; 5.49% (active) with MDA-MB-231 breast; 28.8% in the experiment with RXF 393 renal; 21.6% in the experiment on SF-268 CNS. For the same compound, the growth in the experiment on SF-295 CNS was 16.9%; in the experiment with SF-539 CNS, -11.1% (active); with UACC-257 melanoma it was 49.5%; in the experiment with M14 melanoma it was 1.33% (active).

With `c1ccc(CSC(c2ccccc2)c2ccccc2)cc1`, the growth in the experiment with DU-145 prostate was 121%; in the experiment with K-562 leukemia, 105%; with MALME-3M melanoma it was 110%; with MDA-MB-231 breast, 119%; in the experiment on RXF 393 renal it was 119%; in the experiment with SF-268 CNS it was 112%. Also, the growth in the experiment on SF-295 CNS was 114%; in the experiment on SF-539 CNS, 105%; in the experiment on UACC-257 melanoma, 105%; in the experiment on M14 melanoma, 99.1%.
